Drawing on PubChem BioAssay AID588689 (Southern Research Specialized Biocontainment Screening …, 2011), this text covers inhibition for 51 compounds.

Several values for one entry are separate records, joined by “and”; a condition that tells them apart may be missing. Equal entries are not always repeated. Out of some 340,000 compounds screened, about 1,000 (0.29%) were called active. No stated cut-off is given here; in the data, inconclusive means inhibition above about 29% without an active follow-up result; inactive means below that. Only a sample is shown. Entries with a potency or affinity are not part of this list.

This experiment has as its target Genome polyprotein (Dengue virus type 2 (strain 16681-PDK53)) (UniProt P29991). Description: Dengue-2 NS5 methyltransferase inhibitors, primary screen, biochemical, confirmation dose response (AID 588689). Particulars: Dengue-2 NS5 methyltransferase capping enzyme assay, at 25 µM, stronger effect = higher value.
Where [1] appears, read: measured here: pilot screen replicate inhibition.

On to `NC(=O)c1ccc(NCCCN2CCOCC2)c([N+](=O)[O-])c1`, for which the inhibition is -4.51% (inactive).

With `CC(=O)N1CCN(c2nc(N)c(C#N)c(CC#N)c2C#N)CC1`, the inhibition is -8.51% (inactive). Still for that read-out and setting: the figure for `COc1ccc(S(=O)(=O)N2CCOCC2)cc1NC(=O)COC(=O)C1CC1C` (configuration not stated) is -7.51% (inactive). In the case of `CC1=NN(c2ccccc2)C(=O)C1N=Nc1ccc(S(N)(=O)=O)cc1` (configuration not stated), the inhibition was -3.93% (inactive). On the same count and under the same terms, the value for `CCCCc1nc2ccc(S(=O)(=O)O)cc2[nH]1` was -2.87% (inactive); that for `CCN(CC)CCNC(=O)Cn1c(=O)c2cccn2c2ccc(F)cc21` was -0.65% (inactive); that for `O=C(CNC(=O)c1ccc(Br)o1)NNC(=O)COc1ccccc1Cl` was 1.1% (inactive).

As for `COc1ccc2c(c1)-c1nc(/N=C/c3ccccc3O)sc1CC2`, the inhibition was 29.6% (inactive). As to `COc1ccc2c(c1)-c1nc(/N=C/c3ccc(O)c(OC)c3)sc1CC2`, the inhibition is 27.5% (inactive).

As for `Oc1c(CN2CCOCC2)cc(CN2CCOCC2)c(O)c1CN1CCOCC1`, the inhibition was 20.2% (inactive). On the same count and under the same terms, the value for `Oc1c(CN2CCOCC2)ccc(CN2CCOCC2)c1O` was 25.3% (inactive); that for `C=CC(n1cncn1)C(O)(c1ccccc1)c1ccccc1` (configuration not stated) was -1.2% (inactive); that for `O=C1C(Nc2ccccc2)=C/C(=N/S(=O)(=O)c2cccs2)c2ccccc21` was 0% (inactive). Still for that read-out and setting: the value for `Cc1ccc(NC2=C/C(=N/S(=O)(=O)c3cccs3)c3ccccc3C2=O)cc1C` was 1.44% (inactive); that for `O=C1C(Nc2ccc(O)cc2)=C/C(=N/S(=O)(=O)c2cccs2)c2ccccc21` was 22.4% (inactive).

`Cc1ccc(S(=O)(=O)/N=C2\C=C(Nc3cccc(C(=O)O)c3)C(=O)c3ccccc32)c(C)c1`: the inhibition was 13.2% (inactive).

`CCc1ccc(S(=O)(=O)/N=C2\C=C(Nc3cccc(C(=O)O)c3)C(=O)c3ccccc32)cc1`: the inhibition is 5.86% (inactive).

As to `Cc1ccc(S(=O)(=O)/N=C2\C=C(Nc3cccc(C(=O)O)c3)C(=O)c3ccccc32)cc1`, the inhibition was 9.52% (inactive).

On to `COC(=O)c1ccccc1NC1=C/C(=N\S(=O)(=O)c2cccs2)c2ccccc2C1=O`, for which the inhibition was 7.26% (inactive) and 0.39% (inactive). As for `CCc1ccc(S(=O)(=O)/N=C2\C=C(Nc3ccc(C(=O)O)cc3)C(=O)c3ccccc32)cc1`, the inhibition was 26.1% (inactive). With `CCOC(=O)C1(CC2CCCCO2)CCN(Cc2c(C)cc(C)cc2-n2cccn2)CC1` (configuration not stated), the inhibition is -10.8% (inactive). As to `COc1ccc(S(=O)(=O)N2CCCCC2)cc1NC(=O)COC(=O)c1ccco1`, the inhibition was -2.61% (inactive). The same measure, in the same setting: the value for `O=C(Nc1ccc(F)cc1)OCCOc1ccc([N+](=O)[O-])cc1` was -1.94% (inactive); that for `CC(C)(C)OC(=O)COc1cc(F)ccc1[N+](=O)[O-]` was -8.99% (inactive). Still for that read-out and setting: the figure for `Cc1cc(NC(=O)C2C3C(=O)N(CCC(C)C)C(C(=O)NCc4ccccc4)C34C=CC2(C)O4)no1` (configuration not stated) is -10.5% (inactive). As for `Cc1ccc(C(C)C)c(OCC(=O)NCC(c2cccs2)N2CCOCC2)c1` (configuration not stated), the inhibition is 0.74% (inactive). `Cc1ccc(-n2c(-c3ccc(Cl)cc3Cl)n[nH]c2=S)cc1`: the inhibition is -16.5% (inactive). For the same compound, the inhibition under setting [1] is -6.44%.

Consider `COc1ccc(NS(=O)(=O)c2csc(C(=O)N3CCCC3)c2)c(OC)c1`, for which the inhibition was -6.24% (inactive). The same measure, in the same setting: the figure for `O=C(COC(=O)Cc1n[nH]c(=O)c2ccccc12)NNC(=O)c1ccc(Br)cc1` is -4.04% (inactive); for `CCC(=O)Nn1c(C)nnc1C` it is -2.7% (inactive). As to `Cc1ccc([C@H]2C(C(=O)O)=C[C@@H](CC3CCCC3)N2S(=O)(=O)c2ccc(C)cc2)cc1`, the inhibition is 20.2% (inactive). Turning to `Cc1ccc(S(=O)(=O)N2[C@@H](c3ccccc3)C(C(=O)O)=CC[C@H]2c2ccc(Cl)c(Cl)c2)cc1`, the inhibition is 10.4% (inactive).

Turning to `CCc1ccc([C@@H]2CC=C(C(=O)O)[C@H](c3ccc(Br)cc3)N2S(=O)(=O)c2ccc(C)cc2)cc1`, the inhibition is 25.8% (inactive). Besides, the inhibition under setting [1] is 10.7%. Regarding `Cc1ccc(S(=O)(=O)N2[C@@H](c3ccc(C(C)(C)C)cc3)C(C(=O)O)=CC[C@H]2c2ccc(Cl)c(Cl)c2)cc1`, the inhibition is 9.77% (inactive).

Turning to `Cc1ccc(S(=O)(=O)N2[C@@H](c3ccc(Cl)cc3)C(C(=O)O)=C[C@H]2CC2CCCC2)cc1`, the inhibition was 19.2% (inactive). Also, under setting [1], the inhibition turned out to be 4.89%. With `Cc1ccc([C@H]2C(C(=O)O)=CC[C@@H](c3ccc(C)cc3)N2S(=O)(=O)c2ccc(C)cc2)cc1`, the inhibition was 5.29% (inactive). In addition, the inhibition under setting [1] is -0.615%.

On to `Cc1ccc(S(=O)(=O)N2[C@@H](c3ccc(Cl)cc3)C(C(=O)O)=CC[C@H]2c2ccc(Cl)c(Cl)c2)cc1`, for which the inhibition was 27.3% (inactive). On to `Cc1ccc(S(=O)(=O)N2[C@@H](c3ccc(Br)cc3)C(C(=O)O)=CC[C@H]2c2cccc(Cl)c2)cc1`, for which the inhibition was -1.32% (inactive). Further, under setting [1], the inhibition is 1.82%.

`O=C(N/N=C/c1cc(Br)c(Br)o1)c1cc2ccccc2o1`: the inhibition was -5.43% (inactive). As for `O=C1CCC[C@@H]2C[C@@]3(C[C@@H]4CCN1[C@H]24)Nc1cc(Cl)ccc1NC3=NCc1ccccc1`, the inhibition was -11.9% (inactive).

Consider `O=C(NCCCc1ccccc1)c1cccc(NC(=O)C2CCCCC2)c1`, for which the inhibition was -8.46% (inactive). In the case of `COc1ccc(C2=NN(C(=O)c3ccc(Cl)c([N+](=O)[O-])c3)C(c3ccccc3)C2)cc1` (configuration not stated), the inhibition is -4.55% (inactive). As for `Cc1ccc(NC(=S)NN2CCN(C)CC2)c(C)c1`, the inhibition is 3.57% (inactive). Take `Cn1c2cc(C#N)sc2c2cnn(Cc3ccc(F)cc3)c(=O)c21`: the inhibition is -9.27% (inactive). Further, the inhibition under setting [1] was -3.06%.

With `Cc1ccccc1-c1cc(C(=O)NCc2cccc(C(F)(F)F)c2)n(CC2CC(c3cccnc3)=NO2)n1` (configuration not stated), the inhibition is 5.79% (inactive). Same read-out and setting: the value for `CCOc1ccccc1C=NNc1ccc([N+](=O)[O-])cn1` was -10.8% (inactive); that for `Cc1ccc(-c2cc(C(=O)N3CCC(C)CC3)c3ccccc3n2)cc1` was -0.67% (inactive). The same measure, in the same setting: the value for `COc1nnc(-c2ccccc2)s1` was -4.6% (inactive). Same read-out and setting: the figure for `O=C(O)C1=CC[C@@H](c2ccc(Cl)cc2)N(S(=O)(=O)c2ccc(Cl)cc2)[C@H]1c1ccccc1` is 15.7% (inactive). For `Cc1ccc(S(=O)(=O)N2[C@@H](c3ccc(Br)cc3)C(C(=O)O)=CC[C@H]2c2ccc(Cl)cc2)cc1`, the inhibition is 26.7% (inactive). On the same count and under the same terms, the figure for `CCCCC1CCC(C(=O)NCC(c2ccco2)N2CCOCC2)CC1` (configuration not stated) is -3.1% (inactive).

The inhibition is the change of the read-out against control, counted positive when it falls.
